KLK7 zymogen act = activates the human kallikrein-7 zymogen | purified proKLK7, EDANS-DABCYL substrate fluorescence; 100% is mature enzyme control, 0% vehicle | P49862 | activation, % at 7 µM | 370,000 compounds, 0.9% hits;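 active means activation above the mean of all tested compounds plus 3 SD, computed per campaign excluding outliers beyond control limits, cut at about 13% in these data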
MPTP block = blocks calcium-induced mitochondrial swelling | isolated mouse mitochondria, Ca2+ swelling absorbance, 30 min | 360,000 compounds, 1.4% hits | inhibition, % at 10 µM | AID 602449;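 active means inhibition of 50% or more, scaled per plate between neutral and stimulator controls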;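 further: 0% = DMSO wells given calcium and 100% = 1 mM EGTA wells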
DSG3 Ab inh = human desmoglein-3 autoantibody binding inhibition; P32926; DSG3-coupled beads, scFv-anti-DSG3-GFP binding, flow cytometry; stronger effect = lower value; binding (percent of control), % at 10 µM; 310,000 compounds, 0.48% hits; AID 588358;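 active means binding more than 3 SD below its plate's average and above zero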;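 further: hits lower antibody fragment binding to DSG3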
ADAM10 inh = ADAM10 inhibition, QFRET primary screen; 370,000 compounds, 0.62% hits; inhibition, % at 7 µM; O14672; recombinant ADAM10, EDANS/DABCYL FRET peptide cleavage, 3 h;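 active means inhibition above a per-campaign cutoff equal to the mean of compounds falling between control-based bounds plus 3 SD, cut at about 20% in these data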;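 further: 0% = DMSO wells while the 100% control is not disclosed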
rCAG RNA binder = binds r(CAG) RNA repeats. 370,000 compounds, 1.3% hits. AID 651821. r(CAG) RNA repeat, TO-PRO-1 dye displacement fluorescence. inhibition, % at 3 µM;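 active means inhibition above the plate cutoff, the mean of all test compounds on that plate plus 3 SD, cut at about 35% in these data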;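 further: 0% = DMSO alone and 100% = 100 µM mitoxantrone as full dye displacement; higher means more dye released from RNA so lower well fluorescence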
ADAM17 inh = inhibits human ADAM17. recombinant ADAM17, EDANS/DABCYL FRET peptide cleavage. 370,000 compounds, 0.83% hits. P78536. inhibition, % at 6.95 µM;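 active means inhibition above the mean of compounds lying between control limits plus 3 SD, set per campaign, cut at about 8.5% in these data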;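 further: 0% = DMSO-only wells as the low control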
Target sequence (P78536 215-824 limits assumed): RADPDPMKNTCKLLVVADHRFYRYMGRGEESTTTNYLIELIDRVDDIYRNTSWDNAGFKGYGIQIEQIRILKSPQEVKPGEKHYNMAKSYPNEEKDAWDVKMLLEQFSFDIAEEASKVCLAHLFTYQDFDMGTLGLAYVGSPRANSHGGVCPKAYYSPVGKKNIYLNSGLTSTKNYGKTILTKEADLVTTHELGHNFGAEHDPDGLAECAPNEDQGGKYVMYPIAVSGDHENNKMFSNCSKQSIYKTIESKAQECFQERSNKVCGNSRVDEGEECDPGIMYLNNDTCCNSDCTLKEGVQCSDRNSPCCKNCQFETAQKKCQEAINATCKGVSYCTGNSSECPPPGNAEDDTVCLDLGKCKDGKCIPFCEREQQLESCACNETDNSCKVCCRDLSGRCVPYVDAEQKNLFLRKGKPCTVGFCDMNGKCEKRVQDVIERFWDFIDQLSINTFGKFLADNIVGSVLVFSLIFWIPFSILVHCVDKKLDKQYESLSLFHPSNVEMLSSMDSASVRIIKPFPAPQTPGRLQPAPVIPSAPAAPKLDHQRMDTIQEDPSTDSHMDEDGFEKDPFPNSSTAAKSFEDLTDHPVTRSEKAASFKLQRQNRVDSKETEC
proKLK7 act conf = proKLK7 activation, confirmation | purified proKLK7, EDANS-DABCYL substrate fluorescence; scaled: vehicle 0, mature enzyme 100 | shares compounds with KLK7 zymogen act | 3,200 compounds, 68% hits | activation, % at 7 µM;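 active means activation, as change over the incubation, above the mean of all tested compounds plus 3 SD, cut at about 13% in these data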
EDANS interfere = optically interferes with EDANS-DABCYL signal, flagging KLK7 hits; shares compounds with KLK7 zymogen act; EDANS-DABCYL substrate fluorescence interference, no enzyme, 4 h; solvent 0%, active enzyme control 100%; activation, % at 7 µM; 3,200 compounds, 80% hits;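 active means activation above the all-compound mean plus 3 SD, ignoring values outside control-based bounds, cut at about 4.8% in these data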;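 further: value is the 4 h activation minus the activation read at time zero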
* marks the source's active call; other numbers are inactive results. Hits are enriched below; roughly 4.7% of the tested compounds scored in any of these assays.

How did CNc1cncc(-c2ccccc2CO)n1 do in these assays?
KLK7 zymogen act: 26*; MPTP block: -1; ADAM10 inh: inactive; rCAG RNA binder: 2; ADAM17 inh: inactive; proKLK7 act conf: 12; EDANS interfere: 15*

How did COc1ccc([C@H]2CC(=O)C[C@@H](CCn3cccn3)O2)cc1 do in these assays?
KLK7 zymogen act: 1; MPTP block: 0; ADAM10 inh: -4; rCAG RNA binder: 3; ADAM17 inh: -2

How did COC(=O)C1=C(C)N(Cc2ccc(C(F)(F)F)cc2)C(=NCc2ccc(OC)cc2)NC1c1ccccc1C(F)(F)F (centres undefined) do in these assays?
KLK7 zymogen act: 0; ADAM10 inh: 14; rCAG RNA binder: 3; ADAM17 inh: 1

Results for COc1cc2cc(C(=O)N3CCN(Cc4ccc5c(c4)OCO5)CC3)c(=O)oc2cc1OC ?
KLK7 zymogen act: 61*; MPTP block: 0; ADAM10 inh: inactive; rCAG RNA binder: -6; ADAM17 inh: inactive; proKLK7 act conf: 68*; EDANS interfere: 73*

What do the screens show for `CCN1C(=O)c2cccc3c(NS(=O)(=O)c4ccc(NC(C)=O)cc4)ccc1c23`?
KLK7 zymogen act: 2; MPTP block: 9; DSG3 Ab inh: 99; ADAM10 inh: -9; rCAG RNA binder: 7; ADAM17 inh: -2

What do the screens show for `Cc1ccc2c(c1)-c1c(cnn1CC(=O)NCCc1ccc(Cl)cc1)CO2`?
KLK7 zymogen act: 1; ADAM10 inh: -3; rCAG RNA binder: 0; ADAM17 inh: -2

Results for CC(CCc1ccccc1)NC(=O)CCNC(=O)c1ccccc1Cl (centres undefined) ?
KLK7 zymogen act: 1; MPTP block: 1; DSG3 Ab inh: 103; ADAM10 inh: -7; rCAG RNA binder: 0; ADAM17 inh: -2

Results for CC(C)Cn1c(N)c(C(=O)COC(=O)c2ccc3c(c2)OCCO3)c(=O)n(C)c1=O ?
KLK7 zymogen act: 0; MPTP block: 8; ADAM10 inh: 9; rCAG RNA binder: -3; ADAM17 inh: 0

What do the screens show for `COc1ccc(-n2c(SCC(=O)Nc3ccc4c(c3)OCCO4)nnc2-c2ccccc2)cc1`?
KLK7 zymogen act: 0; ADAM10 inh: 0; rCAG RNA binder: 9; ADAM17 inh: 0

How did CCCCCC(=O)N1C[C@H](O)[C@@H](n2cc(-c3ccc(F)cc3)nn2)C[C@@H]1c1ccc(Cl)cc1 do in these assays?
KLK7 zymogen act: 0; MPTP block: -1; DSG3 Ab inh: 102; ADAM10 inh: 6; rCAG RNA binder: 6; ADAM17 inh: 2

Results for COc1ccc(-c2nc(C#N)c(NCCCN3CCOCC3)o2)cc1 ?
KLK7 zymogen act: 0; MPTP block: 0; DSG3 Ab inh: 103; ADAM10 inh: inactive; rCAG RNA binder: 1; ADAM17 inh: -191

How did O=C(COC(=O)CSc1ccccc1)NC1CCS(=O)(=O)C1 (centres undefined) do in these assays?
KLK7 zymogen act: 1; MPTP block: 0; DSG3 Ab inh: 103; ADAM10 inh: -8; rCAG RNA binder: 6; ADAM17 inh: -9

What do the screens show for `CC1(C)Oc2cc3oc(=O)ccc3c3c2C2C1CCC(C)(O3)C2O` (centres undefined)?
KLK7 zymogen act: 16*; MPTP block: 0; ADAM10 inh: inactive; rCAG RNA binder: -1; ADAM17 inh: -200; proKLK7 act conf: 24*; EDANS interfere: 31*

Results for COc1ccc(OC)c(C(c2c(O)nc(SC)[nH]c2=O)c2c(O)nc(SC)[nH]c2=O)c1 ?
KLK7 zymogen act: 13*; MPTP block: -2; DSG3 Ab inh: 106; ADAM10 inh: -34; rCAG RNA binder: 0; ADAM17 inh: -16; proKLK7 act conf: 15*; EDANS interfere: 15*

Results for COc1ccc2oc(C(=O)Nc3nnc(C)s3)c(C)c2c1 ?
KLK7 zymogen act: 21*; MPTP block: -1; DSG3 Ab inh: inconclusive; ADAM10 inh: -354; rCAG RNA binder: 2; ADAM17 inh: -79; proKLK7 act conf: 1; EDANS interfere: 3

How did Cc1c(C)c2c(OCC(=O)N3CCC[C@H]3C(=O)O)cc3c(c2oc1=O)CCC(C)(C)O3 do in these assays?
KLK7 zymogen act: 71*; MPTP block: 0; DSG3 Ab inh: 92; ADAM10 inh: inactive; rCAG RNA binder: 11; ADAM17 inh: inactive; proKLK7 act conf: 71*; EDANS interfere: 70*

What do the screens show for `Cn1nnnc1Sc1ncnc2scc(-c3ccccc3C(F)(F)F)c12`?
KLK7 zymogen act: 1; MPTP block: -1; DSG3 Ab inh: 93; ADAM10 inh: -1; rCAG RNA binder: -1; ADAM17 inh: 1

What do the screens show for `Cc1cccc(CN2CCc3c([nH]c4ccccc34)C2C(C)(C)C)n1` (centres undefined)?
KLK7 zymogen act: 13*; MPTP block: 4; DSG3 Ab inh: 94; ADAM10 inh: -123; rCAG RNA binder: -6; ADAM17 inh: -50; proKLK7 act conf: 7; EDANS interfere: 12*

How did C=CCc1c(O)c(CC)cc2c(C)cc(=O)oc12 do in these assays?
KLK7 zymogen act: 90*; MPTP block: 4; DSG3 Ab inh: 92; ADAM10 inh: inactive; rCAG RNA binder: 2; ADAM17 inh: inactive; proKLK7 act conf: 61*; EDANS interfere: 66*

How did Cc1ccc(S(=O)(=O)NC(CC(C)C)C(=O)Oc2ccc3c4c(c(=O)oc3c2)CCC4)cc1 (centres undefined) do in these assays?
KLK7 zymogen act: 49*; MPTP block: 3; DSG3 Ab inh: 101; ADAM10 inh: inactive; rCAG RNA binder: 0; ADAM17 inh: inactive; proKLK7 act conf: 90*; EDANS interfere: 77*

How did O=C1CC(O)(C(F)F)Oc2ccc3ccccc3c21 (centres undefined) do in these assays?
KLK7 zymogen act: 47*; MPTP block: -2; DSG3 Ab inh: 102; ADAM10 inh: -455; rCAG RNA binder: -1; ADAM17 inh: -145; proKLK7 act conf: 2; EDANS interfere: 3

What do the screens show for `COc1cc2c(cc1OC)CN(Cc1cc(=O)oc3cc(C)c(Cl)cc13)CC2`?
KLK7 zymogen act: 15*; MPTP block: 2; DSG3 Ab inh: 126; ADAM10 inh: -90; rCAG RNA binder: 16; ADAM17 inh: -31; proKLK7 act conf: -8; EDANS interfere: -6

What do the screens show for `CC1=C(C(=O)OCc2ccccc2)C(c2ccccc2Br)NC(=O)N1` (centres undefined)?
KLK7 zymogen act: 1; MPTP block: 3; DSG3 Ab inh: 114; ADAM10 inh: 8; rCAG RNA binder: -7; ADAM17 inh: 3

High-throughput results from PubChem BioAssay.
